Assay [1] deals with human Retinoic Acid Receptor beta (RARb), RARB (gene 5915) (UniProt P10826). Nature of the assay: ATG_RARb_TRANS: Attagene TRANS-FACTORIAL HepG2 Assay for human Retinoic Acid Receptor beta (AID 2283004; active = hit-call score of the fitted dose curve at least 0.9, where 1 is the maximum). The method, boiled down:
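Induction of reporter mRNA from a chimeric RARb-Gal4 construct was measured by RT-PCR, FAM labelling, HpaI digestion and capillary electrophoresis. Measurements followed 24 h compound treatment of transiently transfected human HepG2 liver cells, with DMSO as baseline.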

Assay [2] addresses Retinoic acid receptor alpha (Homo sapiens) (UniProt P10276). The experiment in a line: ATG_RARa_TRANS: Attagene TRANS-FACTORIAL HepG2 Assay for human Retinoic Acid Receptor alpha (RARa) (AID 2283005; active = hit-call score of the fitted dose curve at least 0.9, where 1 is the maximum). Put shortly:
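Reporter transcripts, measured by RT-PCR with fluorescent labeling and capillary electrophoresis after 24 h dosing, reflect activity of an exogenous human RARa–GAL4 fusion in transiently transfected HepG2. Fitted for increase relative to DMSO.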

For assay [3], the target named is human Retinoic Acid Receptor gamma (RARg), RARG (gene 5916) (UniProt P13631). Nature of the assay: ATG_RARg_TRANS: Attagene TRANS-FACTORIAL HepG2 Assay for human Retinoic Acid Receptor gamma (RARg) (AID 2283009; active = hit-call score of the fitted dose curve at least 0.9, where 1 is the maximum). Put shortly: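 HepG2, RARg-GAL4 TRANS system, 24 h exposure; reporter mRNA by RT-PCR + CE fluorescence; increase over DMSO.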
For assay [4], the target named is Bile acid receptor (Homo sapiens) (UniProt Q96RI1). Nature of the assay: OT_FXR_FXRSRC1_1440: Odyssey Thera (OT) 24-hour HEK293T Protein-Complementation Assay for Farnesoid X receptor/SRC-1 Co-activator (AID 2283384; active = hit-call score of the fitted dose curve at least 0.9, where 1 is the maximum). The method, boiled down: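 Cell-based binding reporter: interaction of FXR with SRC-1 brings reporter fragments together, giving a fluorescence signal read 24 h after dosing of HEK293T cells.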

Assay [5] is described as follows: BSK_BT_PBMCCytotoxicity: PBMC Cytotoxicity Assessment in the BioMAP Diversity Plus: BT Assay (AID 2284225).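 Note: PBMC viability measured by Alamar Blue dye reduction fluorescence.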 The following applies: primary human B cells with PBMC. Put shortly: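 75,000 cells/well; cpd 1 h → SEB + TSST-1 (20 ng/mL final each) → 90 h → Alamar Blue 6 h → fluor. 546/580 nm. DMSO = neg. control/baseline.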
Read-out in assay [6]: Secreted IgG (sIgG), gene 3500
The experiment in a line: BSK_BT_sIgG: BioMAP Diversity Plus: BT Assay for Secreted IgG (sIgG) Biomarker Activity (AID 2284226). As to conditions: primary human B cells with PBMC. Put shortly: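 Secreted IgG from a human primary B cell–PBMC co-culture was measured by ELISA 24 hours after dosing, with DMSO defining baseline activity.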

Read-out in assay [7]: Tumor necrosis factor (Homo sapiens) (UniProt P01375)
Nature of the assay: BSK_BT_xTNFa: BioMAP Diversity Plus: BT Assay for Tumor necrosis factor alpha (TNF-alpha) Biomarker Activity (AID 2284230). As to conditions: primary human B cells with PBMC. The method, boiled down: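 Compounds were added to a B cell plus PBMC co-culture, and after 24 h secreted TNF-alpha was quantified with Luminex xMAP technology, with responses fitted upward from the DMSO control.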

Read-out in assay [8]: Vascular cell adhesion molecule 1 (VCAM1), VCAM1 (gene 7412)
The experiment in a line: BSK_MyoF_VCAM1: BioMAP Diversity Plus: MyoF Assay for Vascular cell adhesion molecule 1 (VCAM1) Biomarker Activity (AID 2284231). The following applies: primary human lung fibroblasts. Put shortly:
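ELISA readout of VCAM-1 on human lung fibroblast cultures 24 hours after dosing, analyzed for signal gain relative to DMSO. Overt cytotoxicity was checked by sulforhodamine B total-protein staining in parallel cultures.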

Read-out in assay [9]: Collagen III, COL3A1 (gene 1281)
The experiment in a line: BSK_MyoF_CollagenIII: BioMAP Diversity Plus: MyoF Assay for Collagen III Biomarker Activity (AID 2284239). The following applies: primary human lung fibroblasts. Put shortly:
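Collagen III biomarker quantified by ELISA in human lung fibroblast cultures 24 h after dosing. Activity fitted in the positive direction against DMSO as baseline.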

Read-out in assay [10]: Interleukin 17F (IL17F), IL17F (gene 112744)
Nature of the assay: BSK_BT_xIL17F: BioMAP Diversity Plus: BT Assay for Interleukin 17F (IL17F) Biomarker Activity (AID 2284243). As to conditions: primary human B cells with PBMC. The method, boiled down: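 Human B cells co-cultured with PBMC; secreted IL-17F quantified by LumineX xMAP 24 hours after chemical dosing. Activity fitted in the positive direction against DMSO negative control as baseline.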

Read-out in assay [11]: Actin alpha 1 (ACTA1), ACTA1 (gene 58)
Nature of the assay: BSK_MyoF_ACTA1: BioMAP Diversity Plus: MyoF Assay for Actin alpha 1 (ACTA1) Biomarker Activity (AID 2284244). As to conditions: primary human lung fibroblasts. The method, boiled down: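 Measured by ELISA: alpha-smooth muscle actin in human primary lung fibroblasts 24 h after dosing, with DMSO as baseline and upward signal change as the fitted direction.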

Read-out in assay [12]: Interleukin 2 (IL2), IL2 (gene 3558)
Nature of the assay: BSK_BT_xIL2: BioMAP Diversity Plus: BT Assay for Interleukin 2 (IL2) Biomarker Activity (AID 2284245). As to conditions: primary human B cells with PBMC. The method, boiled down:
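Secreted interleukin-2 from human B cell/PBMC co-cultures, measured 24 h post-dosing by Luminex multiplex immunoassay. Upward-direction curve fitting against DMSO baseline.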

Read-out in assay [13]: Basic fibroblast growth factor (bFGF), FGF2 (gene 2247)
Nature of the assay: BSK_MyoF_bFGF: BioMAP Diversity Plus: MyoF Assay for Basic fibroblast growth factor (bFGF) Biomarker Activity (AID 2284246). As to conditions: primary human lung fibroblasts. Put shortly:
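In this multiplexed cell system, lung fibroblasts (human primary) receive test chemical for 24 h before ELISA detection of bFGF; DMSO defines baseline and the analysis direction is positive.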

Read-out in assay [14]: Plasminogen activator inhibitor-1 (PAI1), SERPINE1 (gene 5054)
Nature of the assay: BSK_MyoF_PAI1: BioMAP Diversity Plus: MyoF Assay for Plasminogen activator inhibitor-1 (PAI1) Biomarker Activity (AID 2284256).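 For outcome: PAI-1 protein level measured by ELISA in fibroblast cultures; PAI-1 read 24 h after compound addition.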 The following applies: primary human lung fibroblasts. The method, boiled down: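 Human lung fibroblasts (MyoF system) were exposed to test chemicals for 24 h, then PAI-1 was quantified by ELISA. Activity was fitted in the positive (signal-gain) direction relative to DMSO vehicle as baseline.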

Read-out in assay [15]: Interleukin-8 (IL8), CXCL8 (gene 3576)
The experiment in a line: BSK_MyoF_IL8: BioMAP Diversity Plus: MyoF Assay for Interleukin-8 (IL8) Biomarker Activity (AID 2284261). The following applies: primary human lung fibroblasts. Put shortly:
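IL-8 quantified by ELISA after 24 h compound exposure of primary human lung fibroblasts. SRB staining of parallel cultures flagged cytotoxicity; DMSO served as baseline.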

Read-out in the next assay: Decorin, DCN (gene 1634)
The experiment in a line: BSK_MyoF_Decorin: BioMAP Diversity Plus: MyoF Assay for Decorin Biomarker Activity (AID 2284265). The following applies: primary human lung fibroblasts. Put shortly:
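Decorin protein was quantified by ELISA 24 h after chemical addition to primary human lung fibroblasts and analysed as increase over DMSO. Cytotoxicity was tracked in parallel cultures by SRB total-protein staining read at 560 nm.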

Assay [16] is described as follows: BSK_MyoF_SRB: Viability Assessment in the BioMAP Diversity Plus: MyoF Assay (AID 2284267).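 Note: total protein by SRB absorbance in parallel cultures as cytotoxicity measure; cells assessed 24 h after compound addition.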 As to conditions: primary human lung fibroblasts. Put shortly: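 Cytotoxicity in primary human lung fibroblasts is gauged by SRB total-protein staining 24 h after dosing, with DMSO as the negative control.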
The nature of assay [17]: CEETOX_H295R_MTT_cell_viability: Viability Assessment in the CeeTox HT-H295R MTT Assay (AID 2283718).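 For AC50: curve fitted both ways so AC50 may mark viability loss or gain.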 Put shortly: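 MTT reduction (0.5 mg/ml, 4 h at 37 C; absorbance at 570 and 650 nm) gave viability as background-corrected percent change versus controls. H295R cells had 48 h forskolin (10 uM) prestimulation, then 48 h chemical exposure at 0.1% DMSO.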
For assay [18], the target named is Androgen receptor (Homo sapiens) (UniProt P10275). The experiment in a line: ATG_AR_TRANS: Attagene TRANS-FACTORIAL HepG2 Assay for human Androgen Receptor (AR) (AID 2282973; active = hit-call score of the fitted dose curve at least 0.9, where 1 is the maximum). The following applies: HepG2 Attagene TRANS-FACTORIAL AR reporter transcription. Put shortly: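 Transcriptional activity of an exogenous AR–Gal4 fusion read as GAL4-UAS reporter transcript levels in transfected human HepG2 cells after 24 h dosing. Detection via RT-PCR, 6-FAM labelling, HpaI digest and capillary electrophoresis; increase over DMSO baseline.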

Assay [19] deals with rat Thyrotropin Releasing Hormone Receptor (TRH), Trhr (gene 25570) (UniProt Q01717). The experiment in a line: NVS_GPCR_rTRH: NovaScreen (NVS) G Protein-Coupled Receptor Assay for rat Thyrotropin Releasing Hormone Receptor (TRH) (AID 2283329; active = hit-call score of the fitted dose curve at least 0.9, where 1 is the maximum;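 note: hit means lower bound tracer signal versus DMSO baseline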). Put shortly: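 Rat forebrain membrane prep, radioligand displacement, filter scintillation readout at 4 h. Single conc 25 uM, duplicate; actives retested as concentration series. DMSO = negative control/baseline.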

The results in this text go back to PubChem BioAssay (EPA / NIEHS).

Molecules are shown by their SMILES. “And” between values parts separate entries of the source, which are not always exact repeats. Equal values may be shown once. Results filed as inconclusive are left out. The source made the active and inactive calls. Rule for the calls, unless noted: active = hit-call score of the fitted dose curve at least 0.9, where 1 is the maximum; inactive = score below 0.9.

As usually defined, the AC50 is the midpoint of the concentration-response curve, whichever way the signal moves.

human Retinoic Acid Receptor beta (RARb), RARB (gene 5915), sequence (P10826 whole entry, looked up, the tested form may be a part): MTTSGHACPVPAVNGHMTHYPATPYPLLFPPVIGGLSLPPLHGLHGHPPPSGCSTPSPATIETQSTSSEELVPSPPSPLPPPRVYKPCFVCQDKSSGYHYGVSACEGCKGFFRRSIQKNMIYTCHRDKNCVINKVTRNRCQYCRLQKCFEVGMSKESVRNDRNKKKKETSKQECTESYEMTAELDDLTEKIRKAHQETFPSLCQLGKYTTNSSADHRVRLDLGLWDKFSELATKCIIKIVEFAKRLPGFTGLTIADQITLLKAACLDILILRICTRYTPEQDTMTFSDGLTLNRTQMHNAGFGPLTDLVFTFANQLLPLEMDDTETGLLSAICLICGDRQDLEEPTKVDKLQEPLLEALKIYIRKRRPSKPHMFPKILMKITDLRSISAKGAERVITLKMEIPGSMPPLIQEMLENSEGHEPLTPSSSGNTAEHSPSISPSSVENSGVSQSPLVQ
Tumor necrosis factor (Homo sapiens), sequence (P01375 whole entry, looked up): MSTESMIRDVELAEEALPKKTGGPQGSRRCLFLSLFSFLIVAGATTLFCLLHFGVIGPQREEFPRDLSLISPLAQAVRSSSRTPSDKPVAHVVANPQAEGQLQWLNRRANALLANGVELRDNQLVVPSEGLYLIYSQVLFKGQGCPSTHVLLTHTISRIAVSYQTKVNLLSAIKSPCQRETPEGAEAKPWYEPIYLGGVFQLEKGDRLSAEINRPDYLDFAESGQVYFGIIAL
Retinoic acid receptor alpha (Homo sapiens), sequence (P10276 whole entry, looked up, the tested form may be a part): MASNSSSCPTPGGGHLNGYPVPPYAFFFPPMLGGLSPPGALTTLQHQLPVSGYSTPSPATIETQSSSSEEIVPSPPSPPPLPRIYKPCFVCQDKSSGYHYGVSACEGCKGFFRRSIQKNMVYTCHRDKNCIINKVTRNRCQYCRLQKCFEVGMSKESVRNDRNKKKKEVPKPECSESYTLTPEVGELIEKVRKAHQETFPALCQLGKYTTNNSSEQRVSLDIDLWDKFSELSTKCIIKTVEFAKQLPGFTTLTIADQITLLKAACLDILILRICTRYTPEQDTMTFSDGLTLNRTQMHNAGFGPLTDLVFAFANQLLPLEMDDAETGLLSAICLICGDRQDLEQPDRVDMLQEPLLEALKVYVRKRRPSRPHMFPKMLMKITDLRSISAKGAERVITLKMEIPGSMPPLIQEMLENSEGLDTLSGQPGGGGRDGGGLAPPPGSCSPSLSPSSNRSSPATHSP
human Retinoic Acid Receptor gamma (RARg), RARG (gene 5916), sequence (P13631 whole entry, looked up, the tested form may be a part): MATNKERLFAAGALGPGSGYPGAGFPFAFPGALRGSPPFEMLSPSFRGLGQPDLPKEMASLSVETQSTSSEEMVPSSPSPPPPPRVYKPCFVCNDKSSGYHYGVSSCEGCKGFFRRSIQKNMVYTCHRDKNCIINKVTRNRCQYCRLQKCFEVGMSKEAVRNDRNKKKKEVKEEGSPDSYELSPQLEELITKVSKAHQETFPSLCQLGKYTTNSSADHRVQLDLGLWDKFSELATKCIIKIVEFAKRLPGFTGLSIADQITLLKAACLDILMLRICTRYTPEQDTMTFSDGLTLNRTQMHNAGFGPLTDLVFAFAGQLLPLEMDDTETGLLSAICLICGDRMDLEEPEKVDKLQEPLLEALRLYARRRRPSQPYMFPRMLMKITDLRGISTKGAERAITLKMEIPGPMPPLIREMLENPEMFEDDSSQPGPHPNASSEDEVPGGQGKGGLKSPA
Bile acid receptor (Homo sapiens), sequence (Q96RI1 whole entry, looked up, the tested form may be a part): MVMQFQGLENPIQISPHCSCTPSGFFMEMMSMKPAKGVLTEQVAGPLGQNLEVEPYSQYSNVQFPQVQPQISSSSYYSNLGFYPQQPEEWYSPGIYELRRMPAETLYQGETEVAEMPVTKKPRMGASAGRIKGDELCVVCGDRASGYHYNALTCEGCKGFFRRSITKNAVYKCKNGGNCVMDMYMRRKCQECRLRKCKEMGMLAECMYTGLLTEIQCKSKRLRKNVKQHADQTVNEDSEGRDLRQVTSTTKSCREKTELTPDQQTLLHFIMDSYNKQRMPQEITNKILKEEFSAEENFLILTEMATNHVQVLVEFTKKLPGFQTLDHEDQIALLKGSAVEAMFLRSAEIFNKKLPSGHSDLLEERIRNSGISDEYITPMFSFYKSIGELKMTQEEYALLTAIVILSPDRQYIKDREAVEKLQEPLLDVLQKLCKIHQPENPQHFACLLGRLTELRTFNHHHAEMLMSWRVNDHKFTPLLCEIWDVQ
Androgen receptor (Homo sapiens), sequence (P10275 whole entry, looked up, the tested form may be a part): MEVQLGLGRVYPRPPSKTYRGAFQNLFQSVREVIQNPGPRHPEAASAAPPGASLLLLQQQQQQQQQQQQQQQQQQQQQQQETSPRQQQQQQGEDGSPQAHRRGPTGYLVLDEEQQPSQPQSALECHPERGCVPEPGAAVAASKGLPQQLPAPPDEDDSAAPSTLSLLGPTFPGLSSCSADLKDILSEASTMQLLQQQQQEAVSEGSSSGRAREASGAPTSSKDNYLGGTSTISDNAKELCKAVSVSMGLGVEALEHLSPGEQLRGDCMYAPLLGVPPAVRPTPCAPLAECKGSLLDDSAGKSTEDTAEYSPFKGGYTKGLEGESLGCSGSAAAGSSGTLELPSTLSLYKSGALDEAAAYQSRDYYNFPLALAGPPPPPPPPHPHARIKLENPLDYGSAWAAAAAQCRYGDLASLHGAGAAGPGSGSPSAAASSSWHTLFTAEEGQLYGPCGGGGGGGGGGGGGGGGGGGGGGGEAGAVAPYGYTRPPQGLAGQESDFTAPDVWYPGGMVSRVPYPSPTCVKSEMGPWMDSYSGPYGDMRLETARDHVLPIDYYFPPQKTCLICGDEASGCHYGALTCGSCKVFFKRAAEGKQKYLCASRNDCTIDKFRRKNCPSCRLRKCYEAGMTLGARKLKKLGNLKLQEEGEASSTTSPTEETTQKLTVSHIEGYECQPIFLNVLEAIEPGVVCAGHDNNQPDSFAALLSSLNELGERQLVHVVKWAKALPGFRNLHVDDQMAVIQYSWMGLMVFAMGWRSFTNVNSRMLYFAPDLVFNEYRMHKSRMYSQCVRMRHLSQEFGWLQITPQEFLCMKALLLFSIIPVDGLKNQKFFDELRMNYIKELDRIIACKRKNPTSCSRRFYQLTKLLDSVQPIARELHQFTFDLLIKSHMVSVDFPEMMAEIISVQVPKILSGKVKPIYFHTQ
rat Thyrotropin Releasing Hormone Receptor (TRH), Trhr (gene 25570), sequence (Q01717 whole entry, looked up): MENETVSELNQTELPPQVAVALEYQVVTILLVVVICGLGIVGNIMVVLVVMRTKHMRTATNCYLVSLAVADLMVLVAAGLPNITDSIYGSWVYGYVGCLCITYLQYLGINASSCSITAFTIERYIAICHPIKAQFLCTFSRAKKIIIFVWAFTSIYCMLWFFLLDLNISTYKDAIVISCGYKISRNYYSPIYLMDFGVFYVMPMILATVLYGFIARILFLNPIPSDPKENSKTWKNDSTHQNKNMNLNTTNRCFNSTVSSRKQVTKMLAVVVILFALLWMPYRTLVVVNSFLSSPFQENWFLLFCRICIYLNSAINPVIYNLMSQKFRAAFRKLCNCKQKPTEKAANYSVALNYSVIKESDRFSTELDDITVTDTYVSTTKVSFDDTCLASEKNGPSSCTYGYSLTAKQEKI

As to `CCOP(=O)(OCC)OCC`, the molecule was called inactive in assay [1], in assay [2] and in assay [3].

With `CC(C)(O)C#N`, the result in assay [1], in assay [2], in assay [3] and in assay [4] was inactive.

Turning to `CC(C)CCCCCCCOC(=O)c1ccccc1C(=O)OCCCCCCCC(C)C`, the result in assay [5], in assay [6], in assay [7], in assay [8], in assay [9] and in [10] was inactive. For the same molecule, the outcome in [11] was “inactive”; in [12] it was “inactive”; in assay [13], “inactive”; in assay [14], “inactive”; in [15], “inactive”; with Decorin, DCN (gene 1634), “inactive”. The result in assay [16] was inactive.

On to `Oc1cc(Cl)ccc1Cl`, for which the molecule was called inactive in [1], in [3], in assay [17], in [5], in [6] and in assay [7]. In addition, the result in assay [8], in [9], in assay [10], in [11], in assay [12] and in assay [13] was inactive. The outcome was “inactive” in assay [15]; “inactive” with Decorin, DCN (gene 1634); “inactive” in assay [16]. Besides, the concentration at half-maximal activity (AC50) in assay [14] was 245 nM (active).

For the molecule `O=C1C=CC(=O)C=C1`, the AC50 in assay [5] was 17.3 µM (active) and 27.7 µM (active); in assay [6], 10.9 µM (active) and 28 µM (active); in assay [7], 24 µM (active) and 33.1 µM (active); in assay [8] it was 34 µM (active) and 29.6 µM (active); in assay [9] it was 32.2 µM (active) and 20 µM (active); in assay [10], 29.2 µM (active). For the same molecule, the AC50 was 30.9 µM (active) and 20 µM (active) in assay [11]; 26.3 µM (active) and 32 µM (active) in assay [12]; 34.7 µM (active) and 30.6 µM (active) in assay [13]; 36.9 µM (active) and 26.8 µM (active) in assay [14]; 9.01 µM (active) and 4.78 µM (active) in assay [15]; 30.6 µM (active) and 29 µM (active) in [16]. The result with Decorin, DCN (gene 1634) was inactive.

Consider `C=C(Cl)CCl`, for which, in assay [3], the call was inactive.

`CCC(C)c1cc(C(C)(C)C)cc(-n2nc3ccccc3n2)c1O` (stereo unspecified): in assay [18], the call was inactive.

With `CN(C)CCC#N`, the result in [2] and in assay [3] was inactive.

Turning to `CC(=O)/C=C/c1ccccc1`, the AC50 in [5] was 17.4 µM (active); in [6] it was 27.2 µM (active); in assay [7], 20 µM (active); in assay [10] it was 20 µM (active); in [12], 20 µM (active). Also, the outcome in assay [8], in assay [9], in [11], in [13], in assay [14] and in assay [15] was inactive. For the same molecule, the outcome with Decorin, DCN (gene 1634) was “inactive”; in assay [16] it was “inactive”.

On to `Cc1cc(C)c(C2=C(OC(=O)CC(C)(C)C)C3(CCCC3)OC2=O)c(C)c1`, for which, in assay [4], the outcome was inactive. The concentration at half-maximal activity (AC50) in assay [17] was 93.1 µM (active).

`O=CNC(N1CCN(C(NC=O)C(Cl)(Cl)Cl)CC1)C(Cl)(Cl)Cl` (stereo unspecified): in [17], the result was inactive.

`Nc1ccc(Cl)c(Cl)c1`: in assay [17], the outcome was inactive.

Regarding `CC(=O)C=Cc1ccccc1`, the molecule was classed as inactive in [19].

On to `CCC(Br)(CC)C(=O)NC(N)=O`, for which, in assay [1], the outcome was inactive.

As for `COC(C)(C)CCC[C@H](C)C/C=C/C(C)=C/C(=O)OC(C)C`, the outcome in assay [18] is “inactive”; in [9] it was “inactive”; in assay [13] it was “inactive”; in assay [14] it was “inactive”; in assay [15], “inactive”; in the assay with Decorin, DCN (gene 1634), “inactive”. Moreover, the outcome in assay [16] was inactive. Further, the concentration at half-maximal activity (AC50) in assay [5] was 20 µM (active); in assay [6], 13.4 µM (active); in assay [7], 32.5 µM (active); in [8] it was 27.1 µM (active); in assay [10], 24.4 µM (active); in [11] it was 30.9 µM (active). Besides, the concentration at half-maximal activity (AC50) in assay [12] was 28.4 µM (active).
